Holding throughout (assay): NCI-60 one-dose screen, 48 h (100 = growth as untreated, 0 = no growth, -100 = all killed)
For one test, the system named is SK-MEL-2 melanoma. Conditions: 10 µM unless noted.
The next test relates to EKVX NSCLC. Conditions: 10 µM unless noted.
The next test concerns SN12C renal. The note with it: 10 µM unless noted.
The subject of another test is UO-31 renal. The note with it: 10 µM unless noted.
A further test deals with TK-10 renal. The note with it: 10 µM unless noted.
In another test the test system is A498 renal. Conditions: 10 µM unless noted.
Another test concerns CCRF-CEM leukemia. The note with it: 10 µM unless noted.
The subject of another test is MOLT-4 leukemia. The note with it: 10 µM unless noted.
In a further test the test system is SR leukemia. The note with it: 10 µM unless noted.
For a further test, the system named is RPMI-8226 leukemia. The note with it: 10 µM unless noted.
Another test concerns OVCAR-8 ovarian. Conditions: 10 µM unless noted.
The subject of the next test is OVCAR-5 ovarian. The note with it: 10 µM unless noted.
Another test has as its system OVCAR-4 ovarian. Conditions: 10 µM unless noted.
Another test deals with SK-OV-3 ovarian. Conditions: 10 µM unless noted.
The subject of another test is IGROV1 ovarian. Conditions: 10 µM unless noted.
Another test has as its system OVCAR-3 ovarian. The note with it: 10 µM unless noted.
A further test has as its system HS 578T breast. Conditions: 10 µM unless noted.
The subject of the next test is NCI/ADR-RES ovarian. The note with it: 10 µM unless noted.
Another test has as its system ACHN renal. Conditions: 10 µM unless noted.
In the next test the test system is CAKI-1 renal. The note with it: 10 µM.

Molecules are shown by their SMILES. Compounds without any hit were thinned out: in the full panel of roughly 83,000, 20% have a hit.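 Treatment: one concentration, 48 hours, 96-well format. Scoring: percent growth, with anything below 10 considered active.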 Values without a mark were called inactive. Activity calls are given as the source filed them.

For the molecule `O=C(O)c1cccc(S(=O)(=O)c2ccccc2)c1`, the growth in the test with SK-MEL-2 melanoma is 104%; in the test on EKVX NSCLC it was 92.6%; in the test on SN12C renal it was 102%; in the test with UO-31 renal it was 96.1%; with TK-10 renal it was 93.2%; in the test on A498 renal, 98.5%. For the same molecule, the growth was 103% in the test on CCRF-CEM leukemia; 99.6% in the test on MOLT-4 leukemia; 97.1% in the test on SR leukemia; 103% in the test on RPMI-8226 leukemia; 112% with OVCAR-8 ovarian; 99% with OVCAR-5 ovarian. The growth with OVCAR-4 ovarian is 102%; in the test on SK-OV-3 ovarian, 116%; with IGROV1 ovarian, 100%; in the test on OVCAR-3 ovarian it was 107%; with HS 578T breast it was 91.6%; in the test on NCI/ADR-RES ovarian it was 104%.

On to `CCCCCCCCN(CCCCCCCC)CC(O)c1cc(-c2ccccc2)nc2ccc(OC)cc12` (configuration not stated), for which the growth with SK-MEL-2 melanoma was 78.1%; with EKVX NSCLC, 94.6%; in the test on SN12C renal, 39.9%; with UO-31 renal it was 42.4%; with TK-10 renal, 91.7%; with A498 renal it was 83.4%. In addition, the growth in the test with CCRF-CEM leukemia is 4.59% (active); in the test on MOLT-4 leukemia, 9.81% (active); in the test with SR leukemia it was 5.05% (active); in the test on RPMI-8226 leukemia it was 1.99% (active); with OVCAR-8 ovarian it was 8.91% (active); with OVCAR-5 ovarian, 101%. The growth was 78.4% with OVCAR-4 ovarian; 103% in the test with SK-OV-3 ovarian; 95.8% in the test with IGROV1 ovarian; 66.6% in the test on OVCAR-3 ovarian; 99.1% with HS 578T breast; 13.4% in the test on NCI/ADR-RES ovarian.

`O=[N+]([O-])c1cccc(C2c3ccccc3Oc3ccccc32)c1`: the growth in the test with SK-MEL-2 melanoma was 107%; in the test with EKVX NSCLC it was 93.9%; in the test on SN12C renal it was 99.9%; with UO-31 renal, 70.7%; in the test on ACHN renal, 89.1%; in the test on CAKI-1 renal, 72.4%. Moreover, the growth with A498 renal was 94.1%; with CCRF-CEM leukemia, 88.6%; in the test on MOLT-4 leukemia, 79.6%; with SR leukemia it was 77.4%; with RPMI-8226 leukemia, 82.2%; in the test on OVCAR-8 ovarian it was 89.4%. Also, the growth in the test on OVCAR-5 ovarian is 90.8%; with OVCAR-4 ovarian, 91%; in the test on SK-OV-3 ovarian, 84.1%; in the test with IGROV1 ovarian, 76.8%; in the test on OVCAR-3 ovarian, 91.7%.

For `CCOc1ccc(NC2=C(Cl)C(=O)c3ccccc3C2=O)cc1`, the growth in the test on SK-MEL-2 melanoma is 88.2%; with EKVX NSCLC, 87.2%; with SN12C renal, 61%; in the test on UO-31 renal, 77.9%; in the test with TK-10 renal, 136%; in the test with A498 renal, 80.8%. Besides, the growth is 33.3% with CCRF-CEM leukemia; 75.7% in the test on MOLT-4 leukemia; -6.21% (active) in the test on SR leukemia; 41.7% in the test on RPMI-8226 leukemia; 62.7% with OVCAR-8 ovarian; 110% with OVCAR-5 ovarian. Moreover, the growth in the test with OVCAR-4 ovarian is 91.9%; in the test with SK-OV-3 ovarian it was 92.1%; with IGROV1 ovarian, 0.21% (active); in the test on OVCAR-3 ovarian, 43.5%; in the test with HS 578T breast, 95.4%; with NCI/ADR-RES ovarian it was 98.5%.

As to `CCCCCCCCCCCCCCCCCCNCc1ccc(Cl)cc1`, the growth in the test on SK-MEL-2 melanoma was -73.3% (active); in the test on EKVX NSCLC it was -30.2% (active); in the test with SN12C renal, -60.8% (active); in the test with UO-31 renal, -78.6% (active); in the test on TK-10 renal, -65.1% (active); in the test on A498 renal it was -75.8% (active). The growth in the test with CCRF-CEM leukemia was -45.9% (active); in the test on MOLT-4 leukemia, -62.1% (active); with SR leukemia it was -30.1% (active); with RPMI-8226 leukemia, -53.9% (active); in the test with OVCAR-8 ovarian, -62.7% (active); in the test with OVCAR-5 ovarian, -59.5% (active). Moreover, the growth in the test on OVCAR-4 ovarian is -69.1% (active); in the test on SK-OV-3 ovarian it was -33.1% (active); in the test on IGROV1 ovarian, -64.6% (active); with OVCAR-3 ovarian, -87.9% (active); with HS 578T breast it was -48.7% (active); in the test on NCI/ADR-RES ovarian it was -64.6% (active).

As to `CNCCCOc1c(Br)cc(CCNC(=O)/C(Cc2cc(Br)c(OC)c(Br)c2)=N/O)cc1Br`, the growth in the test with SK-MEL-2 melanoma was -54.7% (active); in the test with EKVX NSCLC it was 26.3%; in the test on SN12C renal, -74% (active); in the test on UO-31 renal, -44.9% (active); with TK-10 renal, 34.7%; in the test on A498 renal it was 31.9%. Moreover, the growth in the test with CCRF-CEM leukemia is -9.15% (active); in the test on MOLT-4 leukemia, -17.4% (active); with SR leukemia it was -57% (active); with RPMI-8226 leukemia, -30.7% (active); in the test on OVCAR-8 ovarian it was 2.04% (active); in the test with OVCAR-5 ovarian, 36.2%. Also, the growth was 14.3% in the test with OVCAR-4 ovarian; 37.2% in the test on SK-OV-3 ovarian; 6.03% (active) with IGROV1 ovarian; -25.4% (active) in the test on OVCAR-3 ovarian; -17.9% (active) in the test on HS 578T breast; 9.44% (active) in the test with NCI/ADR-RES ovarian.

As for `COc1ccc(-c2nnc(SCC(=O)Nc3ccc(C(=O)/C=C/c4ccc(Cl)cc4)cc3)o2)cc1OC`, the growth in the test with SK-MEL-2 melanoma was 72%; with EKVX NSCLC it was 80.2%; with SN12C renal, 47.8%; in the test on UO-31 renal it was 72.3%; with TK-10 renal it was 52.8%; with A498 renal, 88.7%. Also, the growth in the test on CCRF-CEM leukemia is 65.1%; in the test on MOLT-4 leukemia, 41.1%; with SR leukemia, 24.2%; in the test on RPMI-8226 leukemia, 59.4%; in the test on OVCAR-8 ovarian, 37.4%; in the test on OVCAR-5 ovarian it was 90.5%. Further, the growth is -17.1% (active) in the test on OVCAR-4 ovarian; 87.4% in the test on SK-OV-3 ovarian; 70.4% with IGROV1 ovarian; 106% with OVCAR-3 ovarian; 102% in the test with HS 578T breast; 38.4% in the test on NCI/ADR-RES ovarian.

Turning to `CC(=O)n1cc(/C=C2\N=C(c3ccc(Cl)cc3)N(c3ccc(S(=O)(=O)Nc4nccs4)cc3)C2=O)c2ccccc21`, the growth was 89.2% in the test with SK-MEL-2 melanoma; 85.7% in the test with EKVX NSCLC; 74.3% with SN12C renal; 70.4% in the test on UO-31 renal; 117% in the test on TK-10 renal; 74.9% with A498 renal. The growth is 47.8% in the test on CCRF-CEM leukemia; 51.1% in the test on MOLT-4 leukemia; 61.3% in the test on SR leukemia; 66.1% with OVCAR-8 ovarian; 105% in the test with OVCAR-5 ovarian; 73.3% with OVCAR-4 ovarian. The growth in the test with SK-OV-3 ovarian was 110%; with IGROV1 ovarian it was 91.4%; in the test on OVCAR-3 ovarian, 76.9%; in the test with HS 578T breast, 72.4%; in the test with NCI/ADR-RES ovarian it was 106%.

For the origin of these results see PubChem BioAssay (NCI).
